# Among all 330,000 compounds or so, about 4,900 (1.5%) were called active. What follows is part of a selection rich in actives, with near analogues and random picks from the rest. Unmarked numbers belong to inactive results.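 The calls were made as follows: active = inhibition above about 50% at the single test dose (limit read from the data); inactive = the rest.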
# Target: Sentrin-specific protease 7 (Homo sapiens) (UniProt Q9BQF6)
# Assay: blockers of human SENP7 peptidase activity – biochemical, luminescence, uHTS, primary screen (AID 434973);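 also: plate controls were DMSO with enzyme for no effect and no enzyme buffer wells for full effect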
# Details: recombinant SENP7, Z-RLRGG-aminoluciferin luminescence, 40 min; at 5 µM; active compounds read high
row,SMILES,inhibition
1,NC(=O)CSc1nnc(NC(=O)c2ccc3ccccc3c2)s1,-4.32%
2,CC(=O)Nc1ccc(/C=N/NC(=O)c2cccs2)cc1,67.7% (active)
3,Clc1ccccc1SCc1nc2ccccc2[nH]1,35.5%
4,CC[C@]1(C(=O)OC)[C@H]2C(=O)N(Cc3ccccc3)C(=O)[C@H]2[C@H]2CN=C(SCc3ccc(C#N)cc3)N21,-3.53%
5,O=C(CSc1nnnn1-c1ccc(O)cc1)N1N=C(c2ccc3ccccc3c2)CC1c1ccccc1 (stereo unspecified),2.06%
6,Cc1ccn2cc(-c3nonc3C)cc2c1,4.32%
7,CCOC(=O)c1cnc(COc2ccccc2Cl)[nH]c1=O,-8.27%
8,Clc1ccc(-c2csc(-c3ccncc3)n2)cc1,-6.3%
9,O=C(/C=C/c1ccco1)Nc1ccc(Oc2ccccc2)cc1,63.9% (active)
10,COc1ccc(S(=O)(=O)N2CCN(c3cnccn3)CC2)cc1,4.46%
11,COc1ccc(-c2cn3cccnc3n2)cc1,1.35%
12,COc1ccc2c(c1OC)C(=O)OC2Nc1nc(-c2ccccc2)cs1 (stereo unspecified),1.44%
13,CC(Oc1ccc(F)cc1F)C(=O)/C=C/N(C)C (stereo unspecified),11.5%
14,Cc1cc(NC(=O)C(C)SCC(=O)Nc2ccccc2N2CCCCC2)no1 (stereo unspecified),7.37%
15,Cc1cccc(S(=O)(=O)N2CN(CC3CCCO3)c3nc4ccccc4nc32)c1 (stereo unspecified),-0.481%
16,Cc1ccc(NC(=O)c2cccc(S(=O)(=O)N3CCCc4ccccc43)c2)nc1,5.31%
17,Cc1cc(NC(=O)C(C)N2C(=O)c3ccccc3S2(=O)=O)no1 (stereo unspecified),3.21%
18,CCc1noc(C)c1C(=O)Nc1nc(-c2ccccc2)cs1,0.582%
19,O=C(CSc1nnc(COc2ccc(Cl)cc2)n1Cc1ccco1)N1CCNC1=O,-0.0156%
20,CCCOc1ccc(C(=O)NCCc2ccccc2)cc1,78.1% (active)
21,Cc1cccc(-c2noc(-c3ccc(F)cc3)n2)c1,94.2% (active)
22,O=C(NNc1ccccc1Cl)C(O)(c1cccc(C(F)(F)F)c1)c1cccc(C(F)(F)F)c1,1.97%

row,SMILES,inhibition
1,O=C(CN1C(=O)NC(Cc2ccccc2)(Cc2ccccc2)C1=O)NCC1CCCCC1,-0.975%
2,N/C(=N\OC(=O)c1cc(-c2ccccc2)nc2ccccc12)c1ccncc1,-11.9%
3,CCCCCCc1cc2cc(-c3nnc(-c4ccccc4)o3)c(=O)oc2cc1O,-10.4%
4,O=C1C(=O)N(CCCN2CCOCC2)C(c2ccc([N+](=O)[O-])cc2)/C1=C(\O)c1ccc2c(c1)OCCO2 (stereo unspecified),56.5% (active)
5,COc1ccccc1-n1c(-c2cc(-c3ccco3)[nH]n2)n[nH]c1=S,2.77%
6,COCc1nnc(NC(=O)c2ccc3c(c2)OCO3)s1,12.1%
7,COc1ccc(-c2cn3ccc(C)cc3n2)cc1,98.1% (active)
8,COc1ccc2[nH]c(C(=O)Nc3ccccc3Cl)cc2c1,6.38%
9,Cc1ccc(NC(=O)c2cc(-c3ccccc3O)n[nH]2)cc1C,-11.8%
10,O=C(/C=C/c1ccc2c(c1)OCCO2)c1ccc(O)cc1,68.4% (active)
11,NC(=O)C1CCN(C(=O)c2ccc(F)c(S(=O)(=O)N3CCOCC3)c2)CC1,10.4%
12,O=c1[nH]c(/C=C\c2cccc(C(F)(F)F)c2)nc(O)c1[N+](=O)[O-],11.2%
13,CCc1ccc(OCC(=O)OCC(=O)c2c(N)n(C)c(=O)n(C)c2=O)cc1,-1.23%
14,C=CCn1c(SCC(=O)c2c(N)n(C)c(=O)n(C)c2=O)nc2sc(CC)cc2c1=O,-1.46%
15,Cc1ccnc(NC(=O)c2ccoc2C)c1,71.9% (active)
16,COc1ccc(N2CCN(C(=O)c3cn(C)c4ccc(S(=O)(=O)N5CCOCC5)cc4c3=O)CC2)cc1,8.09%
17,COc1ccc(/C=C2\SC(=S)N(CCC(=O)Nc3cccc(C(=O)O)c3)C2=O)cc1OC,-3.5%
18,O=C(CNC(=O)OCc1ccccc1)NC1CCCCNC1=O (stereo unspecified),4.12%
19,O=C(c1cnn(-c2ccc(Cl)cc2)c1)c1ccccc1O,93.1% (active)
20,CCOc1ccc(-n2c(SCC(N)=O)nnc2-c2ccco2)cc1,6.82%
21,CCC1C=C(c2ccccc2)C=CN=C1N(CC)CC (stereo unspecified),2.68%
22,N/C(=N\OC(=O)N1c2ccccc2Sc2ccccc21)c1ccc(Br)cc1,-8.09%

row,SMILES,inhibition
1,CSc1nc(C)nc(C2CC2)c1C#N,-2.65%
2,COc1ccc(/C=N/NC(=O)c2cc(-c3cccc(C)c3)nc3ccccc23)cc1O,7.7%
3,Cc1nc(-c2ccc([N+](=O)[O-])cc2)c(-c2ccccc2)o1,-7.84%
4,O=c1[nH]c(/C=C/c2cccc(Br)c2)nc2ccccc12,65.8% (active)
5,COc1cc(C2/C(=C(\O)c3ccc4c(c3)CC(C)O4)C(=O)C(=O)N2Cc2ccco2)ccc1O (stereo unspecified),2.43%
6,COc1ccccc1N1CC(O)=C(c2nc3ccccc3s2)C1=N,-12.5%
7,CC(=O)N1CCN(S(=O)(=O)c2ccc(C)c([N+](=O)[O-])c2)C1C(C)C (stereo unspecified),2.77%
8,CC[N+]1(CC)CC2=Cc3ccccc3CC2C1 (stereo unspecified),5.4%
9,COc1ccc(CNC(=O)CN(Cc2ccccc2Cl)C(=O)c2csnn2)cc1,-0.595%
10,CN1CCN(c2ccc(NC(=O)c3ccc4c(c3)OCCO4)cc2Cl)CC1,-1.01%
11,CN(C)NC(=O)C(NC(=O)c1ccc(N)cc1)C12CC3CC(CC(C3)C1)C2 (stereo unspecified),-0.0401%
12,CC(C)CCNC(=O)c1ccc2c(Cl)c3c(nc2c1)CCC3,84.1% (active)
13,O=C(Nc1cccc2ccccc12)c1onc2c1CCCC2,64.8% (active)
14,CC(=O)Nc1ccc(S(=O)(=O)N2CCN(S(=O)(=O)c3cccs3)CC2)cc1,-14%
15,Brc1ccc2nc(N3CCCC3)sc2c1,93.4% (active)
16,Cc1nc(Cl)cc(N/N=C/c2ccccc2)n1,4.74%
17,O=C(NCCc1cccc(F)c1)C1CCCN(c2nc3ccccc3s2)C1 (stereo unspecified),7.46%
18,COc1ccc(OCC(=O)Nc2ccc(NC(=O)c3ccco3)c(C)c2)cc1,-4.14%
19,Fc1ccc2nc(N3CCCCC3)sc2c1,85.3% (active)
20,Cc1ccnc(NC(=O)CNC(=O)c2ccccc2)c1,-1.59%
21,Cc1ccc(C(=O)C(=S)N2CCOCC2)cc1,-2.91%
22,Cc1cc(NC(=O)c2ccc(F)cc2)ccc1NC(=O)c1ccco1,64.1% (active)

# Source: PubChem BioAssay AID434973 (Sanford-Burnham Center for Chemical Genomics, 2010)
